One may read the inhibition as the change of the read-out against control, counted positive when it falls.

Screen size: about 320,000 compounds; about 1,300 (0.41%) were called active. Inconclusive results (about 3%) are left out. No rule for the calls is given here. Not all results are given here. Measured potencies and affinities stand elsewhere.

A short description of this assay: growth inhibition of non-replicating M. tuberculosis (AID 488890).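 Also: plate controls were DMSO cells for no effect and high antibiotic wells for full effect.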 Conditions: Mycobacterium tuberculosis non-replicating, at 25 µM, stronger effect = higher value.
As to `Cc1cc(Nc2nc3ccccc3nc2Cl)n(-c2ccccc2)n1`, the inhibition is 8.46%.
On to `CC(C)(O)C(=O)NNC(=S)NCc1ccco1`, for which the inhibition is -2.82%.
With `CC(C)(C)NC(=S)NCc1ccco1` the figure was -18.9%; with `COc1ccc(/C=N/NC(=O)c2cccs2)c2ccccc12`, 76.3%.
With `CCOC(=O)CCCNC(=O)COC(=O)c1cc(C)cc(C)c1` the figure was -5.81%.
Next, `CCOC(=O)CCCNC(=O)COC(=O)c1ccc(O)cc1`: -2.65%; `COc1ccc(S(=O)(=O)NCC2CCCN(Cc3ccc(C)o3)C2)cc1` (centres undefined): 8.61%.
On to `COc1ccc(C(=O)N2CCN(CCNC(=O)C(=O)Nc3ccc(F)cc3)CC2)cc1OC`, for which the inhibition is -5.42%.
With `CC(C)NCC(=O)C12CC3CC(CC(C3)C1)C2` the figure was -12.5%; with `COc1ccc(C(=O)COC(=O)CCc2nc3ccccc3[nH]c2=O)cc1Br`, 5.73%.
Next, `COC1CCCN(C(=O)c2ccc3oc(Cc4ccc(Cl)cc4)nc3c2)C1` (centres undefined): 23.6%; `CCN(CC)c1ccc(CNCc2cccs2)cc1`: 6.27%; `CC(=O)OCCNC(=O)c1cc2ccccc2oc1=O`: -10.9%.
Turning to `COc1cccc2cc(C(=O)NC(C)c3ccccc3)c(=O)oc12` (centres undefined), the inhibition is 26.4%.
Next, `CC(NC(=O)c1cc(Br)ccc1Cl)c1ccccc1` (centres undefined): 0.91%; `Cc1ccc(C(C)NC(=O)c2ccco2)cc1C` (centres undefined): 71.1%; `O=C(COc1ccccc1)NNC(=O)c1cc2ccccc2oc1=O`: 10.5%.
With `COc1ccc2oc(=O)c(C(=O)NC(C)c3ccccc3)cc2c1` (centres undefined) the figure was 16.5%; with `Cc1cc(C)cc(OCC(=O)NNC(=O)c2cc3ccccc3o2)c1`, -4.01%; with `CC(NC(=O)c1cc(Br)ccc1Br)c1ccccc1` (centres undefined), -17.5%.
Next, `Cc1ccccc1CS(=O)(=O)CCC(=O)NCCCN1CCOCC1`: -2.86%.
Consider `CCN(CC)CCNC(=O)c1ccc(NC(=O)c2cc(-c3ccco3)nc3ccccc23)cc1`, for which the inhibition was determined as 4.2%.
With `O=C(CCc1ccccc1)Nc1cc(NC(=O)CCc2ccccc2)cc(C(=O)O)c1` the figure was -12.7%.
Next, `COc1ccc(C(=O)Nc2ccccc2NC(=O)c2ccc(OC)cc2)cc1`: -3.72%; `COc1ccc(-c2nc(-c3cccs3)no2)cc1`: 24.2%; `COc1ccc(/C=N/c2nc3ccccc3n2CCN2CCCCC2)cc1OC`: 4.24%.
With `Cc1ccc(S(=O)(=O)N2CCOC2CNC(=O)C(=O)NCCN(C)C)cc1` (centres undefined) the figure was -4.76%; with `CCN(C(=O)COC(=O)c1ccc(Cl)cc1N)C1CCCCC1`, 30.8%.
Take `O=c1c2cc([N+](=O)[O-])cc([N+](=O)[O-])c2[nH]n1-c1ccccc1`: the inhibition was 5.65%.
With `CC(=NNC(=O)COc1cccc(C)c1)c1cccnc1` the figure was 2.36%; with `COc1ccc(CNC(=O)C/C(C)=N/NC(=O)COc2cccc(C)c2)cc1`, -10.6%.
With `O=S(=O)(Nc1ccc2c3c(cccc13)CC2)c1ccc(F)cc1` the figure was 21.3%; with `O=S(=O)(Nc1c(O)ccc2ccccc12)c1ccc(F)cc1`, -1.3%; with `O=C(COc1ccc(Br)cc1)Nc1ccccc1N1CCCC1`, 26.6%.
With `O=C(Nc1nc2ccccc2n1Cc1ccccc1)c1ccc(COc2ccccc2[N+](=O)[O-])o1` the figure was -4.43%.
Consider `CCn1c(-c2nonc2NC(=O)c2ccccc2)nc2ccccc21`, for which the inhibition worked out at 3.27%.
With `CCn1c(CNC(=O)c2ccccc2)nc2ccccc21` the figure was 2.98%.
In the case of `CCn1c(NC(=O)Nc2ccccc2OC)nc2ccccc21`, the inhibition is 43%.
Next, `CCn1c(NC(=S)Nc2ccccc2)nc2ccccc21`: 57.9%.
Turning to `CN(C)CCCn1c(NC(=O)C2CCCCC2)nc2ccccc21`, the inhibition was determined as 24.1%.
With `CCn1c(NC2CCCCC2)nc2ccccc21` the figure was 8.52%; with `CCn1c(NC(=O)c2ccc(COc3ccc(C)cc3[N+](=O)[O-])o2)nc2ccccc21`, 14%; with `COc1ccc(C(C)(C)NC(=O)C2CCC(=O)N(C3CCCC3)C2)cc1OC` (centres undefined), 1.54%.
Next, `O=C(O)c1cc(-c2ccc(Cl)cc2)n(-c2ccc(Cl)cc2)n1`: 28.3%.
With `O=C(COC(=O)c1ccc(OC(F)F)cc1)Nc1cccc(S(=O)(=O)NC2=NCCC2)c1` the figure was -15.4%; with `CN(C)S(=O)(=O)N1CCC(Oc2ccc(C(=O)N3C[C@H]4CC[C@H]3C4)cc2)CC1`, -6.7%; with `O=C(CCS(=O)(=O)Cc1ccccc1)NCC1CCCO1` (centres undefined), -2.41%.
As for `CNC(=O)n1cc(C)c(-c2cccs2)n1`, the inhibition was found to be 3.54%.
With `O=C(NCc1cccnc1)C1CCC(CNS(=O)(=O)c2cccc3nsnc23)CC1` (centres undefined) the figure was -1.6%.
With `CCOc1cc(S(=O)(=O)NC2CCCCC2)ccc1F` the figure was 22.4%.
Next, `C=CCn1c(SCC(=O)Nc2ccc(C(=O)O)cc2)nc2scc(-c3ccccc3)c2c1=O`: 6.43%.
On to `O=C(Nc1nc2ccccc2n1CCN1CCOCC1)c1ccccc1`, for which the inhibition came out at 78.5%.
In the case of `CCCn1c(CNC(=O)c2ccccc2)nc2ccccc21`, the inhibition stood at 1.31%.
With `Cn1c(NC(=O)c2cccnc2)nc2ccccc21` the figure was 74.7%; with `Cn1c(CCNC(=O)c2ccccc2)nc2ccccc21`, -11.6%; with `CCn1c(/C=N/Nc2ccc(C(=O)O)cc2)nc2ccccc21`, 5.68%.
Consider `CCn1c(C)nc2cc(C(=O)N/N=C/c3ccc(OC)cc3)ccc21`, for which the inhibition was -1.99%.
Take `Cc1ccc(-n2nc3c(=O)n(CCCC(=O)NCc4ccc(Cl)cc4)nc(C)c3c2C)cc1`: the inhibition worked out at 52.4%.
With `Cc1ccc(C(C(=O)NC2CCCC2)N(C(=O)c2csnn2)c2ccccc2)o1` (centres undefined) the figure was 9.58%; with `O=[N+]([O-])c1cccc(/C=N\N2CCN(Cc3ccccc3Cl)CC2)c1`, -2.97%.
With `O=C(COc1ccc(Br)cc1)N1CCC(c2ccccc2)C1` (centres undefined), the inhibition turned out to be 68%.
With `COC(=O)C1(C)CN(S(=O)(=O)c2ccc(C)cc2)c2cc(OC)ccc2C1=O` (centres undefined) the figure was 35.5%; with `O=[N+]([O-])c1ccc(Oc2cccc(C(F)(F)F)c2)nc1`, 65.4%.
On to `O=S(=O)(c1cccc(C(F)(F)F)c1)c1ccc(O)cn1`, for which the inhibition is 0.61%.
Regarding `Cc1cc(Sc2ccc([N+](=O)[O-])cn2)ccc1Br`, the inhibition worked out at 12.1%.
`CC1=NCCN1S(=O)(=O)c1ccc(Br)c(C)c1`: the inhibition was determined as 1.05%.
Next, `CCOc1ccc(CCNC(=O)COC(=O)Cn2cnc3ccccc3c2=O)cc1OCC`: 18.2%.
Next, `COc1ccccc1CNC(=O)COC(=O)COc1ccccc1Cc1ccccc1`: 25.1%; `O=C(Nc1cccc(-n2cnnn2)c1)c1ccoc1COc1ccc(Cl)cc1`: 5.71%; `CSc1ccccc1C(=O)C1CCCN(S(=O)(=O)c2c(C)noc2C)C1` (centres undefined): -0.64%.
Next, `c1ccc(Nc2c(-c3ccco3)nc3ccccn23)cc1`: 43.1%; `Cc1ccc(Nc2c(-c3ccco3)nc3ccccn23)cc1`: 43.3%; `CCOc1ccc(S(=O)(=O)N(CC(=O)NCc2cccnc2)c2ccc(F)cc2)cc1`: 1.08%.
Consider `CCN(C[C@H]1N[C@@](CC)(C(=O)OC)[C@H]2C(=O)N(C)C(=O)[C@@H]12)C(=O)Nc1ccc(C)cc1`, for which the inhibition is 3.1%.
Next, `O=C1c2ccccc2NC(c2ccc3c(c2)OCCO3)N1c1ccc2c(c1)OCCO2` (centres undefined): 29.3%.
With `O=C(O)C1CC(=O)N(c2ccc3c(c2)OCCO3)C1` (centres undefined) the figure was -10.2%; with `CN1CCN(c2ccc(CNC(=O)c3ccc4c(c3)OCCO4)cc2)CC1`, -0.49%.
For the molecule `Cc1cc(Cl)ccc1NC(=O)COC(=O)c1nc2nccc(C)n2n1`, the inhibition was -0.03%.
In the case of `CC(CN1CCOCC1)OC(=O)c1ccccc1` (centres undefined), the inhibition was -8.24%.
Next, `CC(CN1CCCC1)OC(=O)c1ccc(Br)cc1` (centres undefined): -10.6%.
Next, `O=C(CCN1CCOCC1)c1ccccc1`: 75.5%; `O=C(CN1CCOCC1)c1ccc(Br)cc1`: 61.8%; `COc1cc2c(cc1OC)CN(CCOc1ccc(Br)cc1)CC2`: 17.6%.
With `COc1cc2c(cc1OC)CN(C(=O)CCC(=O)c1ccc(F)cc1)CC2` the figure was 19.6%; with `O=C(NCCN1CCOCC1)c1ccc(Cl)cc1`, -1.14%.
With `O=C(NCCCN1CCOCC1)c1ccc(Br)cc1`, the inhibition came to 17.1%.
Next, `O=C(CCc1ccccc1)Nc1ccccc1F`: 18.9%; `COc1ccccc1N(C(=O)CNC(=O)c1ccco1)C(C(=O)NC1CCCC1)c1ccncc1` (centres undefined): 2.47%.
For `CSc1cccc(NC(=O)CCNS(=O)(=O)c2ccc3[nH]c(=O)oc3c2)c1`, the inhibition was -8.71%.
Next, `O=C(NCCCN1CCOCC1)c1cc2c([nH]c3ccccc32)c(-c2cccc(Br)c2)n1`: 77.1%; `CN=C1S/C(=C/c2cn(CC(=O)OC)c3ccccc23)C(=O)N1C`: 47.1%; `O=C(O)C1CC(=O)N(CCOc2ccccc2)C1` (centres undefined): -0.16%.
Next, `CC1CCC(NC(=O)CCNC(=O)c2ccc(Br)cc2)CC1` (centres undefined): 67.6%.
Turning to `Cn1cnnc1Sc1ccc(C(=O)NCCC23CC4CC(CC(C4)C2)C3)cc1[N+](=O)[O-]`, the inhibition turned out to be 33.9%.
With `COc1ccc(C(C)C)cc1S(=O)(=O)NCC1CCCO1` (centres undefined) the figure was 16%; with `CC1CCCN(CCC(=O)Nc2ccc(Br)cc2)C1` (centres undefined), 10.6%.
Next, `CC1CCCN(CCOc2ccc(Br)cc2)C1` (centres undefined): 16.9%.
For `COc1ccc(OC)c2c1CC(C)(C)NC2=O`, the inhibition is -28.9%.
With `COc1ccc(/C=C2\SC(=S)N(CCCC(=O)Nc3ccc(O)cc3)C2=O)cc1` the figure was 53.3%.
For `COc1ccc(/C=C2/SC(=S)N(CCCC(=O)Nc3ccc(O)cc3)C2=O)cc1`, the inhibition stood at 71.1%.
Consider `Cc1ccc(S(=O)(=O)CCC(=O)Oc2ccc3c(C)cc(=O)oc3c2)cc1`, for which the inhibition stood at 6.87%.
With `CC(C)CNC(=O)N1c2ccccc2Sc2ccccc21` the figure was 30.4%; with `N=c1c(S(=O)(=O)c2ccc(Cl)cc2)cc2c(=O)n3ccccc3nc2n1CCc1ccccc1`, 16.6%.
Next, `Cc1ccc(C)c(OCCCN2CCCC2)c1`: -3.13%; `Oc1ccc(Br)cc1/C=N/Nc1ncc(-c2ccccc2)cn1`: 1.56%; `Fc1ccccc1/C=N/Nc1nc2ccccc2o1`: 14.1%.
Next, `Oc1ccc(/C=N/Nc2ncc(Br)cn2)c(O)c1`: 57.8%.
As for `Brc1ccc(/C=N/Nc2nc3ccccc3o2)cc1`, the inhibition was 0.82%.
Take `Clc1cc(Cl)cc(NC2=NCCS2)c1`: the inhibition worked out at 5.95%.
Next, `COc1ccc(S(=O)(=O)n2oc(=O)cc2-c2ccccc2)cc1OC`: -6.84%; `Cc1occc1C(=O)NC1CCCc2ccccc21` (centres undefined): 3.75%; `Cc1ccc(NC(=O)COc2ncnc3sccc23)cc1S(=O)(=O)N(C)C`: 7.74%.
Next, `Cc1c(C#N)c2ccccc2n1C`: -15.1%; `NC(=O)C1CC(=O)N(c2ccc(OCc3ccccc3Cl)cc2)C1` (centres undefined): 58.3%.
With `COC(=O)C1CC(=O)N(c2ccc(C)cc2)C1` (centres undefined), the inhibition was determined as 24.5%.
`O=C(O)C1CC(=O)N(c2ccc(OCc3ccccc3Cl)cc2)C1` (centres undefined): the inhibition came to 31.4%.
Next, `O=C(OCc1ccccc1Cl)C1CC(=O)N(Cc2ccco2)C1` (centres undefined): 12.3%.
Next, `COc1ccc(N2CC(C(=O)OCC(=O)c3ccc(C)cc3)CC2=O)cc1` (centres undefined): 23.6%; `COc1cccc(COC(=O)C2CC(=O)N(Cc3ccc(C)cc3)C2)c1OC` (centres undefined): 76.5%.

Source of the values: PubChem BioAssay AID488890 (Southern Research Specialized Biocontainment Screening …, 2010).
